Experimental data: PubChem BioAssay (Tox21)
Inconclusive results are not listed. Calls of active or inactive are those of the source. Unless noted, calls come from the whole dose curve; as a rule, active = well fitted curve in the direction sought with a large enough effect in the repeat runs; inconclusive = weak or mixed curves; inactive = no such curve, though single readings can be large; an effect the other way counts as inactive or inconclusive.

What was measured:
[1] = qHTS RealTime-Glo MT Cell Viability Assay in HEK293 cells - 24 hour (AID 1224886); note: top concentration of the series differs between compounds; nearly all actives have a fitted effect of over 50% in size
Method in brief: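 HEK293 cells were seeded at 600 cells/well together with NanoLuc luciferase and cell-permeant prosubstrate, preincubated 5 h at 37 C/5% CO2, then given compound in DMSO by pintool. Luminescence from viable-cell prosubstrate reduction was read repeatedly over 40 h.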

[2] = qHTS RealTime-Glo MT Cell Viability Assay in HEK293 cells - 8 hour (AID 1224887); note: top concentration of the series differs between compounds; nearly all actives have a fitted effect of over 50% in size
Method in brief: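 Real-time viability in HEK293: signal arises when living cells convert a prosubstrate for NanoLuc in the medium, so luminescence tracks viable cell number. Compound (23 nL, DMSO) added 5 h post-seeding; kinetic reads at 0–40 h, 37 C.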

[3] = A CellTox Green Cytotoxicity Assay to monitor cytotoxicity in HEK293 cells - 16 hour (AID 1224888); note: nearly all actives have a fitted effect of over 35% in size
Method in brief: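 Cells (HEK293, 600/well) and dye reagent are dispensed together. After 5 h at 37 C, 23 nL compound is pinned in. Plates stay at 37 C for 40 h with fluorescence read at 0h, 8h, 16h, 24h, 32h and 40h.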

[4] = qHTS RealTime-Glo MT Cell Viability Assay in HepG2 cells - 0 hour (AID 1224889); note: nearly all actives have a fitted effect of over 50% in size
Method in brief: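 HepG2 cells were seeded at 600 cells/well together with NanoLuc luciferase and a cell-permeant prosubstrate, preincubated 5 h at 37 C/5% CO2, then pin-dosed with compounds in DMSO. Nonlytic luminescence from viable cells was read at each time point.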

[5] = A CellTox Green Cytotoxicity Assay to monitor cytotoxicity in HepG2 cells - 8 hour (AID 1224890); note: nearly all actives have a fitted effect of over 45% in size
Method in brief: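 Cells and non-lytic dye reagent are dispensed together (600 HepG2 cells/well) and incubated 5 h before DMSO compound transfer. Kinetic fluorescence is then recorded in the same wells during 40 h at 37 C.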

[6] = qHTS assay to identify small molecule antagonists of the estrogen receptor alpha (ER-alpha) signaling pathway using the BG1 cell line in the presence of 0.1 nM 17-beta-estradiol - cell viability counter screen (AID 1259241); note: nearly all actives have a fitted effect of over 40% in size
Method in brief: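 In this screen, hormone-deprived VM7Luc4E2 cells were seeded at 4,000 per well, dosed with compound and 0.1 nM estradiol final, and incubated 22 hr at 37C and 5% CO2; fluorogenic live-cell protease signal reported viability.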

[7] = target: Estrogen receptor (Homo sapiens) (UniProt P03372); experiment: qHTS assay to identify small molecule antagonists of the estrogen receptor alpha (ER-alpha) signaling pathway using the BG1 cell line in the presence of 0.1 nM 17-beta-estradiol (AID 1259244); note: nearly all actives have a fitted effect of over 50% in size
Chain of Estrogen receptor (Homo sapiens) (P03372 whole entry, looked up): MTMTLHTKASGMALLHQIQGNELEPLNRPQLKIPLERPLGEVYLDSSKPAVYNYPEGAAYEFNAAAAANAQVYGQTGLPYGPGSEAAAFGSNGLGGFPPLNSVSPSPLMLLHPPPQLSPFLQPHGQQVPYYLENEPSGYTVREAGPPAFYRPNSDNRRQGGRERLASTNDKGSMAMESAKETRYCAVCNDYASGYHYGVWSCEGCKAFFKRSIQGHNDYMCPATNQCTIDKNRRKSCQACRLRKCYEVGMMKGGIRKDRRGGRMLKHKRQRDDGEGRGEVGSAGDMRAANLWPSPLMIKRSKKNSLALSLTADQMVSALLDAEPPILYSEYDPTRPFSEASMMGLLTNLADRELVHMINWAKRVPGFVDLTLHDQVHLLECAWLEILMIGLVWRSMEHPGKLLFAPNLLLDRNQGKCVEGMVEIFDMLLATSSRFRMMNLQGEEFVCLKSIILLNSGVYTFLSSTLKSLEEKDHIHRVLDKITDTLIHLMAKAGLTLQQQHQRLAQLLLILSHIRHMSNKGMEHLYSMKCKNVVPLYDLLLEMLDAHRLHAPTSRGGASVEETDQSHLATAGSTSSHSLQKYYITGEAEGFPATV
Method in brief: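 Antagonist mode: compounds in DMSO are pinned onto VM7Luc4E2 reporter cells, 0.1 nM final 17beta-estradiol is added, and after 22 h at 37C luciferase luminescence is measured with ONE-Glo.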

[8] = qHTS assay to identify small molecule phospholipidosis (PLD) inducers (AID 1259344; active = well fitted curve in the direction sought with a large enough effect; an effect the other way counts as inactive or inconclusive)
Method in brief: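 After 4 h attachment on collagen I, HepG2 cells were dosed with compound alongside LipidTOX Red, kept 24 h at 37 C, fixed, and imaged for lamellar phospholipid pits.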

[9] = qHTS assay to identify small molecule HDAC inhibitors (AID 1259364);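 note: wild-type HCT-116 cells with endogenous class I/II HDAC activity; top concentration of the series differs between compounds; nearly all actives have a fitted effect of over 45% in size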
Method in brief: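 Cells (HCT-116, wild type) are seeded at 1,500 per well, incubated overnight, treated with compound in DMSO for 2 hr, then developed with HDAC-Glo I/II reagent for 30 min at room temperature.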

[10] = qHTS assay to identify small molecule HDAC inhibitors - cell viability counter screen (AID 1259365)
Method in brief: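 Measured quantity is CellTiter-Glo luminescence from wild-type HCT-116 cells after compound incubation of 2hr at 37C, 5% CO2; reagent developed 30min at room temperature.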

[11] = qHTS assay to identify small molecule agonists of the sonic hedgehog signaling (Shh) pathway - cell viability counter screen (AID 1259366); note: nearly all actives have a fitted effect of over 50% in size
Method in brief: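 In quantitative high-throughput format, 3T3 Gli1-Luc cells were exposed to compounds for 24hr and multiplexed for viability using CellTiter-Fluor, incubated 1hr at 37C before the fluorescence read.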

[12] = qHTS assay to identify small molecule antagonists of the sonic hedgehog signaling (Shh) pathway - cell viability counter screen (AID 1259367); note: nearly all actives have a fitted effect of over 55% in size
Method in brief: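 Conditioned medium drove Shh signaling in 3T3 Gli1-Luc cells exposed to compounds at 37C and 5% CO2. Viability was determined from CellTiter-Fluor fluorescence, with reagent incubated 1 hr after 23 hr of treatment.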

[13] = qHTS assay to identify small molecule agonists of the sonic hedgehog signaling (Shh) pathway (AID 1259368; calls by dose curve;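 note: NIH/3T3-derived 3T3Gli1-Luc cells carrying a stable Gli1-driven firefly luciferase reporter; series mostly up to about 92 µM; nearly all actives have a fitted effect of over 15% in size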)
Method in brief: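 Cells of a mouse NIH/3T3 clone stably expressing luciferase under the Gli1 transcriptional response element are exposed to test chemicals for 24 hr at 37 C. Pathway activation is detected as a rise in luminescence.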

[14] = qHTS assay to identify small molecule antagonists of the sonic hedgehog signaling (Shh) pathway (AID 1259369; calls by dose curve; note: nearly all actives have a fitted effect of over 45% in size)
Method in brief: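 Cells are plated and held 4hr at 37 C, compounds (DMSO) are pinned in, conditioned medium is added to stimulate the pathway, and after 24hr luciferase reagent is added for 30min before luminescence is read.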

[15] = target: Estrogen receptor beta (Homo sapiens) (UniProt Q92731); experiment: qHTS assay to identify small molecule agonists of the estrogen receptor beta (ER-beta) signaling pathway (AID 1259377; active = well fitted activation curve with a large enough effect in the signal ratio in the repeat runs, not every such curve was filed as active; the % refers to the signal ratio)
Chain of Estrogen receptor beta (Homo sapiens) (Q92731 whole entry, looked up): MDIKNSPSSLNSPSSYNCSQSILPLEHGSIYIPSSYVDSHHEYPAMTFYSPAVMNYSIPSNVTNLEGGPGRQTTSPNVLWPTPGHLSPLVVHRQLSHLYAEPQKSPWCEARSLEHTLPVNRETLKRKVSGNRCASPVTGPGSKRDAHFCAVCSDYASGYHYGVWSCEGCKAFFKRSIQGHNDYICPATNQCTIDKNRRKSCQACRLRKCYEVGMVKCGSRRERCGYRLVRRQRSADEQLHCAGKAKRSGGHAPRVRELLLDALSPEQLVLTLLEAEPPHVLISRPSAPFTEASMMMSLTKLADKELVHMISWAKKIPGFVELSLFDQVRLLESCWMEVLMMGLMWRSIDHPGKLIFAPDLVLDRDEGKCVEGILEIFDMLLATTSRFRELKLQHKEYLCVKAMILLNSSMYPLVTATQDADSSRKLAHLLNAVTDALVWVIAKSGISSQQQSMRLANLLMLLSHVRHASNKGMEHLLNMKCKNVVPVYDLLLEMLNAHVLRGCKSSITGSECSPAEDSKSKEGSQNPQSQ
Method in brief: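 Reporter cells (HEK293T, ER-beta-UAS-bla) receive compounds or DMSO after a 6 hr pre-incubation. They then incubate 16 hr at 37C/5% CO2, and fluorescence from LiveBLAzer B/G substrate is measured after 2 hours at room temperature.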

[16] = target: Estrogen receptor beta (Homo sapiens) (UniProt Q92731); experiment: qHTS assay to identify small molecule antagonists of the estrogen receptor beta (ER-beta) signaling pathway (AID 1259378; active = well fitted inhibition curve with a large enough effect in the signal ratio in the repeat runs, not every such curve was filed as active; the % refers to the signal ratio)
Method in brief: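 ER-beta-UAS-bla HEK293T (GripTite) cells in 2% charcoal-stripped FBS medium were preincubated 6 hr at 37C, dosed with compound, then stimulated with 1 nM E2 (final) for 16 hr; beta-lactamase reporter read by B/G FRET fluorescence after 2 hr substrate loading.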

[17] = qHTS assay to identify small molecule agonists of the androgen receptor (AR) signaling pathway in the presence of an antagonist - cell viability counter screen (AID 1259379);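 note: MDA-kb2 human breast cancer cells carrying an MMTV luciferase reporter; series mostly up to about 92 µM; nearly all actives have a fitted effect of over 25% in size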
Method in brief: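 Cytotoxicity is assessed by CellTiter-Fluor in MDA-kb2 cells carrying an MMTV-driven luciferase reporter. Cells receive 3.0uM nilutamide plus compounds at 15 concentrations and incubate 16 hr at 37C without CO2 before fluorescence reading.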

[18] = qHTS assay to identify small molecule agonists of the estrogen receptor beta (ER-beta) signaling pathway - cell viability counter screen (AID 1259380); note: nearly all actives have a fitted effect of over 30% in size
Method in brief: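 Cytotoxicity is measured in parallel with the reporter screen: after 16 hr compound exposure at 37C and a 2 hr LiveBLAzer step, CellTiter-Glo is added to the same ER-beta-UAS-bla HEK293T wells and luminescence read after 30 min.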

[19] = qHTS assay to identify small molecule antagonists of the androgen receptor (AR) signaling pathway using the MDA cell line in the presence of 0.5 nM R1881 - cell viability counter screen (AID 1259242); note: nearly all actives have a fitted effect of over 45% in size
Method in brief: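 Steps: plate MDA-kb2 cells, rest 5 hr at 37C without CO2; pin in compounds in DMSO; add R1881 to 0.5 nM final; incubate 16 hr; add CellTiter-Fluor, 30 min; read fluorescence.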

[20] = target: Androgen receptor (Homo sapiens) (UniProt P10275); experiment: qHTS assay to identify small molecule antagonists of the androgen receptor (AR) signaling pathway using the MDA cell line in the presence of 0.5 nM R1881 (AID 1259243); note: nearly all actives have a fitted effect of over 50% in size
Chain of Androgen receptor (Homo sapiens) (P10275 whole entry, looked up): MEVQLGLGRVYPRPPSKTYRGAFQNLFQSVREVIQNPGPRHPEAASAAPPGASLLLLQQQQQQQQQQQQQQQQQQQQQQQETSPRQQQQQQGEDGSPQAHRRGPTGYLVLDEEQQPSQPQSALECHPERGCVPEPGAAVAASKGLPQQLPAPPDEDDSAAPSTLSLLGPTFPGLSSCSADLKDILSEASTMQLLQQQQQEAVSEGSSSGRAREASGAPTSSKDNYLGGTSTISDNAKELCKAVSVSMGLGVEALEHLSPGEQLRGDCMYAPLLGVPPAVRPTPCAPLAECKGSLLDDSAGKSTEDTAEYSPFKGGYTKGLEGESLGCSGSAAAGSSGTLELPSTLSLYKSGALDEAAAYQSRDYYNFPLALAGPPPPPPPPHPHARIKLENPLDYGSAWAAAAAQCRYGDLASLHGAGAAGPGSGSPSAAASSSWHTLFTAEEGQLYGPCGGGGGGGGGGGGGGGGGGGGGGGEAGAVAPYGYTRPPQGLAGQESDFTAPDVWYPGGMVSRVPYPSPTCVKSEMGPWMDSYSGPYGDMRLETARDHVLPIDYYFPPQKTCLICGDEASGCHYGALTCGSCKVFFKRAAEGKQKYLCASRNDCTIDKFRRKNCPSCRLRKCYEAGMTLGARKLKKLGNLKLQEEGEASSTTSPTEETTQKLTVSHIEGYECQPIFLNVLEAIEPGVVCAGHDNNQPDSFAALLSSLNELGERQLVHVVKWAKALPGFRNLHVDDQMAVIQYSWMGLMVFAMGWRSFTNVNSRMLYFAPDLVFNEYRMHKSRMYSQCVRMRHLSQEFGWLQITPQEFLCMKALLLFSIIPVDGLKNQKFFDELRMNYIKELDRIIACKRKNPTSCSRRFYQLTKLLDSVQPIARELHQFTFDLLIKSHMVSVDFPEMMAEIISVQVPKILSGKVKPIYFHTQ
Method in brief: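 Stably transfected MDA-kb2 cells express luciferase from an MMTV promoter bearing both AR and GR response elements. Compounds plus 0.5 nM R1881 (final) were incubated 16 hr at 37C without CO2, then luminescence measured.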
% is set by controls: 0 for no effect and ±100 for the full control effect.

CC(=O)OCC(=O)Nc1cc(C#N)cc(NC(=O)COC(C)=O)c1Cl
inactive: Potency [1] | Potency [2] | Potency [3] | Potency [4] | Potency [5] | outcome [6] | outcome [7] | PLD induction [8] -3.87% [at 7.66 µM] | Potency [9] | outcome [10] | outcome [11] | outcome [12] | outcome [13] | Potency [14] | Potency [15] | Potency [16] | outcome [17] | outcome [18]

CC(C)CCOC(=O)c1ccccc1
inactive: Potency [1] | Potency [2] | Potency [3] | Potency [4] | Potency [5] | outcome [6] | outcome [19] | outcome [10] | outcome [11] | outcome [12] | outcome [13] | Potency [14] | outcome [17] | outcome [18]

OCC1(CO)COCOC1
inactive: Potency [1] | Potency [2] | Potency [3] | Potency [4] | Potency [5] | outcome [6] | Potency [9] | outcome [10] | outcome [11] | outcome [12] | outcome [13] | Potency [14] | Potency [15] | Potency [16] | outcome [17] | outcome [18]

CC(C)NCC(O)c1ccc2ccccc2c1 (stereo not drawn)
inactive: Potency [1] | Potency [2] | Potency [3] | Potency [4] | Potency [5] | outcome [6] | outcome [8] | Potency [9] | outcome [10] | outcome [11] | outcome [12] | outcome [13] | Potency [14] | Potency [15] | Potency [16] | outcome [17] | outcome [18]

Cc1ccc2c(c1)C(=O)c1ccccc1C2=O
inactive: Potency [1] | Potency [2] | Potency [3] | Potency [4] | Potency [5] | outcome [6] | outcome [7] | outcome [10] | outcome [11] | outcome [12] | outcome [13] | Potency [14] | Potency [16] | outcome [17]

N[C@@H](CSCCCO)C(=O)O
inactive: activity change, negative = cytotoxicity [1] 2.46% [at 15.8 µM] | activity change, negative = cytotoxicity [2] -0.319% [at 15.8 µM] | activity change [3] 3.31% [at 15.8 µM, hits give high values] | activity change, negative = cytotoxicity [4] -0.41% [at 15.8 µM] | cytotoxicity increase [5] -14.5% [at 15.8 µM] | activity change, negative = cytotoxicity [6] -2.4% [at 19 µM] | activity, negative = inhibition [20] -8.92% [at 19 µM] | activity change, negative = inhibition [7] -4.57% [at 19 µM] | outcome [8] | activity change, negative = inhibition [9] -2.63% [at 19 µM] | activity change, negative = cytotoxicity [10] -0.57% [at 19 µM] | viability change, negative = cytotoxic [11] -0.254% [at 19 µM] | viability change, negative = cytotoxic [12] 1.48% [at 19 µM] | activity change [13] 0.782% [at 18.9 µM] | activation [15] -2.61% [at 19 µM] | activity, negative = inhibition [16] 0.481% [at 19 µM] | activity change, negative = cytotoxicity [17] -1.46% [at 19 µM] | activity change, negative = cytotoxicity [18] 7.76% [at 19 µM]

c1ccc(-c2nn[nH]n2)cc1
inactive: Potency [1] | Potency [2] | Potency [3] | Potency [4] | Potency [5] | outcome [6] | outcome [7] | Potency [9] | outcome [10] | outcome [11] | outcome [12] | outcome [13] | Potency [14] | Potency [15] | Potency [16] | outcome [17] | outcome [18]

CC(C)CO
inactive: Potency [1] | Potency [2] | Potency [3] | Potency [4] | Potency [5] | outcome [6] | outcome [7] | Potency [9] | outcome [10] | outcome [11] | outcome [12] | outcome [13] | Potency [14] | outcome [17] | outcome [18]

C#CCN[C@@H]1CCc2ccccc21
inactive: Potency [1] | Potency [2] | Potency [3] | Potency [4] | Potency [5] | outcome [6] | Potency [20] | outcome [7] | outcome [8] | Potency [9] | outcome [11] | outcome [12] | outcome [13] | Potency [14] | Potency [15] | Potency [16] | outcome [17]

C=C(C)C1CC=C(C)C(=O)C1 (stereo not drawn)
inactive: Potency [1] | Potency [2] | Potency [3] | Potency [4] | Potency [5] | outcome [6] | outcome [19] | Potency [9] | outcome [10] | outcome [11] | outcome [12] | outcome [13] | Potency [14] | outcome [17] | outcome [18]

C=CCCCC
inactive: Potency [1] | Potency [2] | Potency [3] | Potency [4] | Potency [5] | outcome [6] | outcome [7] | Potency [9] | outcome [10] | outcome [11] | outcome [12] | outcome [13] | Potency [14] | outcome [17] | outcome [18]

NCc1ccc(S(N)(=O)=O)cc1
inactive: Potency [1] | Potency [2] | Potency [3] | Potency [4] | Potency [5] | outcome [6] | outcome [8] | Potency [9] | outcome [10] | outcome [11] | outcome [13] | Potency [14] | Potency [15] | Potency [16] | outcome [17]

CC(=O)OC(C)=O
inactive: Potency [1] | Potency [2] | Potency [3] | Potency [4] | Potency [5] | outcome [6] | outcome [19] | Potency [9] | outcome [10] | outcome [11] | outcome [13] | Potency [14] | outcome [17] | outcome [18]

COC(=O)/C=C\C(=O)O
inactive: Potency [1] | Potency [2] | Potency [3] | Potency [4] | Potency [5] | outcome [6] | outcome [7] | Potency [9] | outcome [10] | outcome [11] | outcome [12] | outcome [13] | Potency [14] | Potency [15] | outcome [17] | outcome [18]

CCOC(=O)CC1(C)OCC(C)O1 (stereo not drawn)
inactive: Potency [1] | Potency [2] | Potency [3] | Potency [4] | Potency [5] | outcome [6] | outcome [7] | Potency [9] | outcome [10] | outcome [11] | outcome [13] | Potency [14] | Potency [15] | Potency [16] | outcome [17] | outcome [18]

CCC(C(=O)OCCN1CCOC(c2ccccc2)C1C)c1ccccc1 (stereo not drawn)
inactive: Potency [3] | Potency [4] | Potency [5] | outcome [6] | outcome [7] | Potency [9] | outcome [10] | outcome [11] | outcome [13] | outcome [17] | outcome [18]
